Legend:
Test in all cases: protein domain microarray probed with biotinylated miRNA; Domain array: 20 mM Tris-HCl pH 7.4, 200 mM KCl, 0.2 mM EDTA, 0.05% NP40, 2 ug/ul heparin, overnight 4 C. ORF array: PBS pH 7.0 with RNase inhibitor, 100 ng RNA; high values mean tight binding
Settings in all cases: ssRNA
NOVA2(3) = biological target: T1, NOVA2(3) (Homo sapiens, UniProt Q9UNW9)
T1 sequence: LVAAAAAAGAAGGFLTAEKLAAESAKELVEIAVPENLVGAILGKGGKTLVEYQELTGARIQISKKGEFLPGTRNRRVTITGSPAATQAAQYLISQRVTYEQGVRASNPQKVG

RNPC3(2) = biological target: T2, RNPC3(2) (Homo sapiens, UniProt Q96LT9)
T2 sequence: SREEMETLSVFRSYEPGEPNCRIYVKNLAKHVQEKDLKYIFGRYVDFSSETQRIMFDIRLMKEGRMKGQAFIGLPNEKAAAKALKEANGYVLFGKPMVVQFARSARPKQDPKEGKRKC

RBMXL1 = RBMXL1 (Homo sapiens, UniProt Q96E39)
RBM38 = biological target: T3, RBM38 (Homo sapiens, UniProt Q9H0Z9)
T3 sequence: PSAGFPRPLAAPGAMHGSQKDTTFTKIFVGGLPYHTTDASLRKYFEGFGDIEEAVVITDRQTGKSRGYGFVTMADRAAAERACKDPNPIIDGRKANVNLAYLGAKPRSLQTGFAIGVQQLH

IGF2BP2(3-4) = IGF2BP2(3-4) (Homo sapiens, UniProt Q9Y6M1)
SETD1A = SETD1A (Homo sapiens, UniProt O15047)
IGF2BP1(3-4) = IGF2BP1(3-4) (Homo sapiens, UniProt Q9NZI8)
RBM18 = biological target: T4, RBM18 (Homo sapiens, UniProt Q96H35)
T4 sequence: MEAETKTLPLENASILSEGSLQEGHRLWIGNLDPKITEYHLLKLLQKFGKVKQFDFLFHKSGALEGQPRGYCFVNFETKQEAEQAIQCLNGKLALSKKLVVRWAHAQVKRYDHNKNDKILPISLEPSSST

VIGILIN(1-5) = VIGILIN(1-5) (Homo sapiens, UniProt Q00341)
RBMX = RBMX (Homo sapiens, UniProt P38159)
STAU2(1-2) = biological target: T5, STAU2(1-2) (Homo sapiens, UniProt Q9NUL3)
T5 chain: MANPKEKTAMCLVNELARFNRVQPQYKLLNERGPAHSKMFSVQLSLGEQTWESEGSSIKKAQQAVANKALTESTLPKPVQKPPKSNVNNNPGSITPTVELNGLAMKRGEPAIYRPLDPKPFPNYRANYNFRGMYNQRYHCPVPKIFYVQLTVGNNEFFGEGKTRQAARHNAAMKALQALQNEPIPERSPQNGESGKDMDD

RBM24 = biological target: T6, RBM24 (Homo sapiens, UniProt Q9BX46)
T6 sequence: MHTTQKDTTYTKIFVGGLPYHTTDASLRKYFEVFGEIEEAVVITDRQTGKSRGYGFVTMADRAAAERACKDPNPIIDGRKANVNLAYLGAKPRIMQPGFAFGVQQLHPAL

TNRC4(3) = TNRC4(3) (Homo sapiens, UniProt Q5SZQ8)
STAU1(2) = STAU1(2) (Homo sapiens, UniProt O95793)
VIGILIN(6-10) = VIGILIN(6-10) (Homo sapiens, UniProt Q00341)
DUS2L = biological target: T7, DUS2L (Homo sapiens, UniProt Q9NX74)
T7 sequence: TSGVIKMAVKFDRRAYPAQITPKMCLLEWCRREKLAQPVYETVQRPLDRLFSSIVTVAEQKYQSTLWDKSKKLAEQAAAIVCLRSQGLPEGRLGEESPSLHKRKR

NFAT90(2)/ILF3 = biological target: T8, NFAT90(2)/ILF3 (Homo sapiens, UniProt Q12906)
T8 sequence: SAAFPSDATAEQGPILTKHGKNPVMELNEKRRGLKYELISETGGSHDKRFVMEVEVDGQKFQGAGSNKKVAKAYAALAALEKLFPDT

IGF2BP3(1-2) = IGF2BP3(1-2) (Homo sapiens, UniProt O00425)
YTHDF2 = biological target: T9, YTHDF2 (Homo sapiens, UniProt Q9Y5A9)
T9 sequence: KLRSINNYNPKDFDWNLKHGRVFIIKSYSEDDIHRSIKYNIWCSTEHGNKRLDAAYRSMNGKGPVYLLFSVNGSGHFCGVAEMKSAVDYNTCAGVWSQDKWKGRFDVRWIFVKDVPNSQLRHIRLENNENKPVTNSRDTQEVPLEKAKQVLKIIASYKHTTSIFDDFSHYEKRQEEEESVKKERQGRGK

RBM44 = biological target: T10, RBM44 (Homo sapiens, UniProt Q6ZP01)
T10 sequence: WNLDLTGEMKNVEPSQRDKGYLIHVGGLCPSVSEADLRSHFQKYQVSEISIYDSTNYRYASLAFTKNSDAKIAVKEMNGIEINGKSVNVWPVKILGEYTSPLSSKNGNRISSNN

RBMXL1, sequence (Q96E39 1-110): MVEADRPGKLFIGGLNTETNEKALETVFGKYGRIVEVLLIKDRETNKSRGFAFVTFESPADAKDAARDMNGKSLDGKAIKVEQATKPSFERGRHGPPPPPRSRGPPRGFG
IGF2BP3(1-2), sequence (O00425 178-364): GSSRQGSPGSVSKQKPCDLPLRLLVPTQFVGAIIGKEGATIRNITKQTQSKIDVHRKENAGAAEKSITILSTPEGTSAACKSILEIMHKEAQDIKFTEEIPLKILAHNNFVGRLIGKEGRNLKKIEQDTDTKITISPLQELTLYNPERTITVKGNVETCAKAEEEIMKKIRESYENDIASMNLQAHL
IGF2BP1(3-4), sequence (Q9NZI8 388-577): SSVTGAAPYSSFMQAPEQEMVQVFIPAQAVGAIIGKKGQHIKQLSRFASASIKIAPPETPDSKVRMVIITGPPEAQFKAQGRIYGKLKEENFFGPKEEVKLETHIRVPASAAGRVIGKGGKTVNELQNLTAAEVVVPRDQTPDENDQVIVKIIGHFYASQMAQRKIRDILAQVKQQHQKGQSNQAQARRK
RBMX, sequence (P38159 1-110): as the sequence (Q96E39 1-110) above, with T26A, I40M, R91S, H94R, F109L, G110R counted along it
VIGILIN(6-10), sequence (Q00341 495-900): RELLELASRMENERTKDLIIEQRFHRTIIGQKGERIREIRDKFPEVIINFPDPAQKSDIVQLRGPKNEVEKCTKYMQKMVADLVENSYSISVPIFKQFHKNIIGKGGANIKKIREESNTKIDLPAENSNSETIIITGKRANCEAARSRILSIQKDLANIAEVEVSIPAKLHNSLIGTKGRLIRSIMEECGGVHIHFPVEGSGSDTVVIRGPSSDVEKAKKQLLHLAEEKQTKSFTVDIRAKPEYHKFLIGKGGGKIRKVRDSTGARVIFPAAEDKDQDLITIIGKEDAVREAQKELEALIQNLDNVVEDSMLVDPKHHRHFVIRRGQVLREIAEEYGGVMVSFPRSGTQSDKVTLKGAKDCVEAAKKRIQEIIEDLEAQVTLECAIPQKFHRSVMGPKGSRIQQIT
TNRC4(3), sequence (Q5SZQ8 351-465): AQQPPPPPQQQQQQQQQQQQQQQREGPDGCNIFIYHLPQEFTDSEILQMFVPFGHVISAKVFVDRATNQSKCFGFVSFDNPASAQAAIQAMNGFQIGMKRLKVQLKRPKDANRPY
VIGILIN(1-5), sequence (Q00341 138-534): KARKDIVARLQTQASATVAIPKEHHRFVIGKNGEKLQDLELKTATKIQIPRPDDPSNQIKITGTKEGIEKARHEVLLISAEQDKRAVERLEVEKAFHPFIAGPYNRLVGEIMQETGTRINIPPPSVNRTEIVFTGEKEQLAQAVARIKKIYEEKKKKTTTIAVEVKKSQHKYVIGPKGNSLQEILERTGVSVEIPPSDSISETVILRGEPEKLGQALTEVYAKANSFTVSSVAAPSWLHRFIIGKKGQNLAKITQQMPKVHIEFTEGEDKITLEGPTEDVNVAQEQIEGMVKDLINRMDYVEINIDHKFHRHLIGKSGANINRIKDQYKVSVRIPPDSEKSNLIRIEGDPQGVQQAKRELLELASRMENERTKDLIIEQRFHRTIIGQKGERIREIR
SETD1A, sequence (O15047 60-200): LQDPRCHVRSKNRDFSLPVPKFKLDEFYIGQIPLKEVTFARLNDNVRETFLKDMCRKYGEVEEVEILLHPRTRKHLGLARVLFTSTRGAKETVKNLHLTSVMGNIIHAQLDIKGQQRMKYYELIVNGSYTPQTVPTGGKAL
IGF2BP2(3-4), sequence (Q9Y6M1 410-599): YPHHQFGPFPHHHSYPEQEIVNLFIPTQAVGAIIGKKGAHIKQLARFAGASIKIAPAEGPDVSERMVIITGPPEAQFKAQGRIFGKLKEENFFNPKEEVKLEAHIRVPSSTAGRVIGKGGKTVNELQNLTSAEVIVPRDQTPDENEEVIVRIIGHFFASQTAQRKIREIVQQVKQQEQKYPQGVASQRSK
STAU1(2), sequence (O95793 164-271): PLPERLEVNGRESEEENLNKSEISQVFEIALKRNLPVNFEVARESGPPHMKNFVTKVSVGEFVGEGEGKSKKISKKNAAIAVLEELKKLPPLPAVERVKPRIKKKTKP

Sequence	binding signal (NOVA2(3)) [fluorescence intensity]	binding signal (RNPC3(2)) [fluorescence intensity]	binding signal (RBMXL1) [fluorescence intensity]	binding signal (RBM38) [fluorescence intensity]	binding signal (IGF2BP2(3-4)) [fluorescence intensity]	binding signal (SETD1A) [fluorescence intensity]	binding signal (IGF2BP1(3-4)) [fluorescence intensity]	binding signal (RBM18) [fluorescence intensity]	binding signal (VIGILIN(1-5)) [fluorescence intensity]	binding signal (RBMX) [fluorescence intensity]	binding signal (STAU2(1-2)) [fluorescence intensity]	binding signal (RBM24) [fluorescence intensity]	binding signal (TNRC4(3)) [fluorescence intensity]	binding signal (STAU1(2)) [fluorescence intensity]	binding signal (VIGILIN(6-10)) [fluorescence intensity]	binding signal (DUS2L) [fluorescence intensity]	binding signal (NFAT90(2)/ILF3) [fluorescence intensity]	binding signal (IGF2BP3(1-2)) [fluorescence intensity]	binding signal (YTHDF2) [fluorescence intensity]	binding signal (RBM44) [fluorescence intensity]
UAGCUUAUCAGACUGAUGUUGA	63.2 ± 4.35	72.3 ± 78	96.9 ± 4.67	1790 ± 23.9	59.8 ± 2.54	23.2 ± 2.69	22 ± 1.81	72.6 ± 4.62	20.4 ± 2.57	71.4 ± 18	20.4 ± 2.26	1720 ± 109	25 ± 0.665							
UGAGGUAGUAGGUUGUAUGGUU	144 ± 61.5	130 ± 69.7	805 ± 10.1	1540 ± 34.6	1720 ± 120	99.9 ± 23.9	1615 ± 5.45	291 ± 10.4	454 ± 17.2	571 ± 25	74.1 ± 4.8	1340 ± 23.1	333 ± 23.4	78.8 ± 6.29	270 ± 12.9	47.2 ± 5.46	27.3 ± 2.02	34.3 ± 8.59	72.2 ± 12.5	24.5 ± 2.6
UGAGGUAGUAGGUUGUAUAGUU	49.4 ± 3.28	32.3 ± 6.65	300 ± 36.4	631 ± 19.8	412 ± 46	36 ± 1.17	262 ± 8.37	110 ± 9.81	86.5 ± 26.5	216 ± 27.7		596 ± 24	69.3 ± 14.8		26.1 ± 2.47			21.2 ± 1.65		20.7 ± 0.276
UGAGGUAGUAGGUUGUGUGGUU	271 ± 8.31	301 ± 43.8	981 ± 17.4	1950 ± 73.9	1420 ± 38.2	213 ± 11.9	1118 ± 5.57	312 ± 45.3	622 ± 17.6	721 ± 26	148.7 ± 0.905	1780 ± 28.1	324 ± 34.8	123 ± 31.3	498 ± 6.91	76.1 ± 2.55	45.6 ± 4.09	61.2 ± 7.31	90.3 ± 14.1	
AGAGGUAGUAGGUUGCAUAGUU	1853 ± 17.2	168 ± 44.9	1390 ± 47.7	2315 ± 13.9	1780 ± 95.8	95.585 ± 0.0212	955 ± 10.5	316 ± 12.6	173 ± 11.1	963 ± 66.7	53.6 ± 0.792	1891 ± 18.8	191 ± 21.4	52.2 ± 5.35	91.1 ± 6.12	25.82 ± 0.0919	21.9 ± 1.63	44.2 ± 2.91	38.4 ± 3.27	
CAGUGCAAUGAUGAAAGGGCAU	508 ± 29.8	138 ± 35.8	1000 ± 56.8	1690 ± 55.6	904 ± 85.6	64.7 ± 9.41	436 ± 8.23	248.1 ± 1.58	156 ± 8.85	686 ± 37.1	39.2 ± 1.2	1450 ± 56.8	85.6 ± 1	23.7 ± 6.78	43.4 ± 1.94		23 ± 0.905	43.1 ± 3.58	30.8 ± 0.523	21.2 ± 0.735

From publication PMC11574364
